Source: the supplement of paper PMC6555819

Assays:
Test in all cases: PBM binding z-score (relative to random genomic background probes); higher = stronger binding; sequences stand for … in GC…GCGATTGACAGCGTAGAATGAAGG
[1] = system: PPARg:RXRa DBDmut IVT, anti-RXR (DBD mutation: RXRa K156A/R161A, NR concentration 270 nM, RXRa partner concentration 90 nM)
How it was run: (§1)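 On custom Agilent 4×180K arrays, double-stranded probes with 34-nt variable regions carried direct-repeat seeds, single-nucleotide variants, half-site ablations or random human genomic background. Ligand-free nuclear receptor dimers were applied for 1 h, and binding was read with antibodies against each partner (one per run). Binding z-scores come from regression-normalized fluorescence, with the random background probes as reference.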

[2] = system: PPARg:RXRa IVT, anti-PPARg (NR concentration 270 nM, RXRa partner concentration 90 nM)
How it was run: as §1

[3] = system: PPARg DBDmut:RXRa IVT, anti-PPARg (DBD mutation: PPARg1 K132A/R137A, NR concentration 270 nM, RXRa partner concentration 90 nM)
How it was run: as §1

[4] = system: PPARg DBDmut IVT, anti-PPARg (DBD mutation: PPARg1 K132A/R137A, NR concentration 270 nM)
How it was run: as §1

[5] = system: PPARg homodimer (NR concentration 180 nM)
How it was run: as §1

[6] = system: PXR:RXRa (NR concentration 270 nM, RXRa partner concentration 90 nM)
How it was run: as §1

[7] = system: PXR homodimer (NR concentration 270 nM)
How it was run: as §1

[8] = system: RARa:RXR (NR concentration 270 nM, RXRa partner concentration 90 nM)
How it was run: as §1

[9] = system: RARa homodimer (NR concentration 270 nM)
How it was run: as §1

[10] = system: RARb:RXRa (NR concentration 270 nM, RXRa partner concentration 90 nM)
How it was run: as §1

Sequence	PBM binding z-score [1]	PBM binding z-score [2]	PBM binding z-score [3]	PBM binding z-score [4]	PBM binding z-score [5]	PBM binding z-score [6]	PBM binding z-score [7]	PBM binding z-score [8]	PBM binding z-score [9]	PBM binding z-score [10]
ATCGAAAGGTCGAGTTGAGTATAGAGAAAGGGAA	-0.0281	1.21	0.792	0.196	1.65	2.74	0.316	3.29	0.834	3.88
ACTAGTTGGTCAGCTGAGGTCACACTCAATTCGG	1.55	2.58	0.716	-0.0108	1.84	5.39	1.85	4.51	0.596	3.54
CCTCGGAGGACAACAGGATGTCAGAGCTGCCAGA	0.0272	-0.669	-0.339	-1.74	-0.00372	-0.729	-0.378	-0.712	-0.0154	1.13
TAGCCTCGGTCATTCAGGGGCCAGTATAGAAAGC	-0.712	0.476	0.246	-0.322	0.0789	-0.0122	-0.574	0.667	-0.375	2.68
CCGACTGGGGCAAAGGTTACCATGCTCAGTACGA	4.91	6.34	0.168	-0.503	1.36	2.28	-0.702	4.09	-0.847	2.63
TCATATAGGTTAAAGGTGAAAGTCGGTGTGGTAA	6.74	6.73	2.27	1.26	3.22	3.73	0.749	6.33	2.29	2.9
TCTTGTAGATCAAAGCTTAAGAAAGCCGAAGCCT	1.63	0.218	-0.031	-0.413	-0.405	-0.275	-0.758	-0.177	-0.517	-0.506
CAAACTAGGTCACCGGAAGGTCATAGTCCGCATG	8.59	9.21	4.3	3.06	4.74	5.48	1.67	6.36	1.54	5.66
CTTAGTTGGTCAAGGTCACACACGCTATAGGTAC	4	4.92	0.864	1.4	2.76	4.35	2.79	4.4	2.07	4.35
TCTGCTAGGTCAACGATGGTCAGCGAATCTGCTA	4.02	4.01	0.33	-0.3	0.458	1.44	-0.999	2.26	-0.808	4.11
GCTTACGGGTCAAAGGTTATAACATGAATAGAAT	4.69	5.8	1.74	2.86	3.61	6.24	0.489	8.14	0.937	4.53
AGTCAAAGTTCACTAGGTTACGTAAGATTCAGCT	3.75	5.6	1.8	1.2	1.99	4.58	4.84	4.08	2.05	4.93
CGAACTAGTTCAAGGACAGTGAATCTCCGCACGC	0.894	-0.296	-0.635	-0.503	0.151	0.352	0.308	0.402	-0.835	1.53
CCTACTGGGCCAAAGGTCATAGATTCCAATGCTC	5.3	7.19	0.0659	-0.0407	4.53	5.14	1.46	6.41	1.47	4.4
CGTCCGAGGTCAATGCTAGGTCAGTGAAAGCATT	3.56	4.42	-0.103	-0.0468	4.53	5.62	2.14	6.71	0.652	5.17
CGTCCAAGGTCAGCAGGTCAGAGAAAGCGACGTG	3.52	3.72	0.0227	-0.591	6.44	4.02	0.651	5.74	2.67	5.39
AGTAAAAGTTCACTAGGTAACGTAAGATTCAGCT	2.43	4.33	0.938	1.34	2.48	3.04	2.08	2.39	1.61	4.39
ATATCTAGGTAAAAGTTCAGTGAATCCCGAGGAT	6	6.34	1.91	1.42	1.87	2.33	1.9	1.6	1.5	2.56
CGTCCAAGGTCATGGGAGGTCAGTGAAGACAGAT	2.93	4.47	0.44	-0.0199	4.73	7.17	5.18	6.5	2.4	5.61
CCGACTTGGGCAAAGGTTACCATACTCAGTACGA	0.755	2.56	-0.26	-0.659	0.915	1.45	0.0117	2.35	-0.0307	1.92
AGAATGGGGTTATTAAGATCAGGGAATTGCGGTC	3.63	3.26	1.44	1.55	2.23	2.44	1.82	2.78	1.71	1.77
CCTAGTTGGTCAAGCTCACACACGCTATAGGTAC	1.68	1.17	0.0557	0.393	0.772	0.179	0.39	0.432	1.68	1.14
TAGCCTAGCTCATTCAGGGGCCAGTATAGAAAGC	-0.101	-0.269	-0.969	-0.592	-1.77	-0.527	-0.788	-0.603	-1.25	-0.199
CAAACTAGGCCAAGGTCAAAGTCGGTTTGTGCCA	6.88	6.61	0.98	0.266	1.87	4.28	1.2	3.97	0.776	4.07
